# A number with no mark means an inactive call. Records with an inconclusive call do not appear. Entries that show only a call come without a potency. The source made the active and inactive calls. Calls come from the whole dose curve; as a rule, active = well fitted curve in the direction sought with a large enough effect; inconclusive = small, poorly fitted or top-dose-only effect, or another doubt; inactive = no such curve, though single readings can be large; an effect the other way counts as inactive or inconclusive.
# Legend:
# [1] = UWB1.289 Cancer Cell Toxicity qHTS against the NCATS CANVASS Library (AID 1347347); note: nearly all actives have a fitted effect of over 60% in size; for activity change, negative = cytotoxicity: series mostly up to about 38 µM
# In short: (§1)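 In this cytotoxicity screen, 1000 cells per well rested 4 hours, then received compound (11 concentrations) for a 72-hour incubation; an ATP-dependent luminescent signal (CellTiter-Glo) was the endpoint.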
# [2] = OV-SAHO Cancer Cell Toxicity qHTS against the NCATS CANVASS Library (AID 1347348); note: series mostly up to about 38 µM; nearly all actives have a fitted effect of over 55% in size
# In short: as §1
# [3] = HPAF-II 24hr Apoptosis Induction qHTS against the NCATS CANVASS Library (AID 1347356)
# In short: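 HPAF-II cells (500/well) in DMEM + 10% FBS were treated with an 11-point compound series for 24 hours at 37 degrees C. Caspase-3/7 activity was then read by Caspase-Glo DEVD luminescence after 15 min.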
# [4] = HPAF-II 18hr Apoptosis Induction qHTS against the NCATS CANVASS Library (AID 1347360)
# In short: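 Apoptosis was scored as caspase-3/7 activity in HPAF-II pancreatic cancer cells treated 18 hours with an 11-point concentration series.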
# [5] = qHTS for ATAD5 Agonist screened against the NCATS CANVASS Library (AID 1347367);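 note: luciferase reporter driven by ATAD5 which rises upon DNA damage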
# In short: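 Step one plated reporter cells and let them acclimate 5hr. Step two pinned compounds with MMS as positive and 0.46% DMSO as negative control. After 16hr incubation, fluorescence viability then luminescence were read.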
# [6] = Redox Reaction Profiling qHTS: Assay Interference Panel against the NCATS CANVASS Library (AID 1347401); note: potency is the fitted concentration of half-maximal effect
# In short: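 Compounds in 11-point series incubated with 5 uM resazurin and 200 uM DTT in 50 mM HEPES pH 7.3, 50 mM NaCl. Resorufin fluorescence (Ex 525/Em 598) read before and after 15 min in the dark.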
# [7] = qHTS for activators of dead-cell proteases activity screened against the NCATS CANVASS Library (AID 1347392);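 note: luminescence from protease leaking out of membrane-damaged cells cleaving impermeant substrate; rising signal means more cytotoxicity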
# In short: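 HepG2 cells, 2000/well, attached 18 h at 37C, then exposed to compounds (11-point qHTS) for 5 h. Dead-cell protease release read as luminescence from cell-impermeant AAF-aminoluciferin substrate after 15 min at room temperature.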
# [8] = qHTS for Antimalaria activity screened against the NCATS CANVASS Library (AID 1347380); note: nearly all actives have a fitted effect of over 40% in size; note: potency is the fitted concentration of half-maximal effect
# In short: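 P. falciparum Dd2-infected RBCs (2.5% hematocrit final, 0.3% parasitemia) in Albumax II RPMI were exposed to compounds in an 11-point qHTS series for 72 h at 37C under 5% O2/5% CO2, then lysed with SYBR Green.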
# [9] = test system: Zika virus NS2B-NS3 protease (linked construct); assay: Primary screen NINDS Rhodamine qHTS for Zika virus inhibitors (AID 1347160); note: nearly all actives have a fitted effect of over 55% in size; note: potency is the fitted concentration of half-maximal effect
# In short: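 Percent inhibition, normalized to uninhibited and enzyme-free controls, is fitted to a 4-parameter Hill equation. Fluorescence change comes from a 15-min cleavage of 1.5 microM bis-peptide Rhodamine110 substrate by 25 nM linked NS2B-NS3 at room temperature.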
smiles,measurement,setting,value
CO[C@@H]1[C@H](O)[C@@H](C)O[C@@H](OC[C@H]2/C=C/C=C/C(=O)C(C)C[C@H](C)C(O[C@@H]3O[C@H](C)CC4(OC(=O)O[C@@H]4C)C3O)[C@@H](C)/C=C/C(=O)OC2C)[C@@H]1OC (some centres undefined),Potency,[1],inactive
same,Potency,[2],inactive
same,outcome,[3],inactive
same,Potency,[4],inactive
same,Potency,[5],inactive
same,Potency,[6],inactive
CCCCCCC[C@@H](C/C=C/CCC(=O)NCCc1c[nH]c2ccccc12)OC,Potency,[2],inactive
same,Potency,[4],inactive
same,Potency,[5],inactive
same,Potency,[7],inactive
C=C1C[C@@]23C=CC(=O)[C@@](C)(CCC(=O)Nc4c(O)ccc(C(=O)O)c4O)C2C[C@@H]1C(O)C3 (some centres undefined),Potency,[1],inactive
same,outcome,[3],inactive
same,Potency,[5],inactive
same,Potency,[8],inactive
same,Potency,[7],inactive
C[C@@H]1C(=O)[C@]23CC[C@H]1C[C@]21O[C@H]2C(C)(C)C=CC(=O)[C@]23COC1=O,Potency,[1],inactive
same,outcome,[3],inactive
same,Potency,[4],inactive
same,Potency,[8],inactive
same,Potency,[6],inactive
C=C1C(=O)O[C@H]2C[C@H](C)[C@@H]3CC(=O)C(C)=C3[C@H](O)[C@H]12,Potency,[9],inactive
same,Potency,[6],inactive
C[C@]12CC[C@]3(C1)[C@H](CC2=O)CC(OC(=O)c1ccccc1)[C@H]1[C@@](CO)(C(=O)O)CCC[C@@]13C (some centres undefined),Potency,[1],inactive
same,Potency,[2],inactive
same,Potency,[4],inactive
same,Potency,[6],inactive
COc1ccc2cc(NC(=O)C3=NO[C@H]4[C@H](O)C=C[C@@H](Cl)[C@@]4(O)C3)c(=O)oc2c1OC,Potency,[1],inactive
same,outcome,[3],inactive
same,Potency,[4],inactive
same,Potency,[8],inactive
same,Potency,[7],inactive
same,Potency,[6],inactive
C[C@@H]1O[C@@H](O[C@@H]2[C@@H](O)[C@H](O[C@@H]3[C@@H](O)[C@@H](O)C(O[C@H]4[C@H](OC(=O)[C@]56CCC(C)(C)C[C@H]5C5=CCC7[C@@]8(C)C[C@H](O)[C@H](O[C@@H]9C[C@H](CO)[C@@H](O)[C@H](O)[C@H]9O)[C@@](C)(CO)C8[C@H](O)C[C@@]7(C)[C@]5(C)CC6)OC[C@H](O)[C@@H]4O)O[C@H]3C)OC[C@H]2O)[C@H](O)[C@H](O)[C@H]1O (some centres undefined),outcome,[3],inactive
same,Potency,[4],inactive
same,Potency,[5],inactive
same,Potency,[7],inactive
C[C@@]12C[C@@H](C[C@H]3C(=O)O[C@@H](c4ccoc4)[C@H](OC(=O)c4ccccc4)[C@@H]31)OC2=O,Potency,[1],inactive
same,Potency,[4],inactive
same,Potency,[8],inactive
same,Potency,[6],inactive
C/C=C1/CC[C@@H]2c3[nH]c4ccccc4c3CCN2C1,Potency,[9],inactive
same,Potency,[2],inactive
same,Potency,[7],inactive
same,Potency,[6],inactive
O=C1C[C@@H](c2ccc(O)c(-c3c(O)cc(O)c4c3O[C@H](c3ccc(O)cc3)CC4=O)c2)Oc2cc(O)cc(O)c21,Potency,[9],4.84 µM (active)
same,outcome,[3],inactive
same,Potency,[4],inactive
same,Potency,[5],inactive
same,Potency,[7],inactive
Oc1ccc([C@H]2Oc3ccc(/C=C/c4cc(O)cc(O)c4)cc3C2c2cc(O)cc(O)c2)cc1 (some centres undefined),Potency,[9],24.7 µM (active)
same,Potency,[2],inactive
same,outcome,[3],inactive
same,Potency,[4],inactive
same,Potency,[8],0.003 µM (active)
same,Potency,[6],inactive
C=C1[C@H]2CC[C@@]3(C=CC(=O)[C@@](C)(CCC(=O)Nc4c(O)ccc(C(=O)O)c4O)C3C2)[C@H]1O (some centres undefined),Potency,[1],inactive
same,Potency,[2],inactive
same,Potency,[4],inactive
same,Potency,[8],inactive
same,Potency,[7],inactive
C/C(=C\[C@H](C)C(=O)CCCC1CC(=O)NC(=O)C1)C(O)[C@@H](C)[C@H](O)C/C=C/CC/C=C/C(=O)O (some centres undefined),Potency,[1],inactive
same,outcome,[3],inactive
same,Potency,[4],inactive
same,Potency,[8],inactive
same,Potency,[7],inactive
CC12C[C@]3(O)O[C@@H](O1)[C@]1(COC(=O)c4ccccc4)[C@@H]3CC21OC1OC(CO)C(O)C(O)C1O (some centres undefined),outcome,[3],inactive
same,Potency,[4],inactive
same,Potency,[5],inactive
same,Potency,[8],inactive
same,Potency,[7],inactive
same,Potency,[6],inactive
CC1(C)CCC[C@]2(C)[C@@H]1CC[C@@]13C[C@@H](CC[C@H]12)C(C)(O)C3 (some centres undefined),Potency,[1],inactive
same,outcome,[3],inactive
same,Potency,[5],inactive
same,Potency,[8],inactive
CC1C(=O)C23CCC1C[C@]21O[C@@H]2C(C)(C)C=CC(=O)[C@@]23COC1=O (some centres undefined),Potency,[1],inactive
same,Potency,[2],inactive
same,Potency,[4],inactive
same,Potency,[5],inactive
same,Potency,[7],inactive
same,Potency,[6],inactive
O=C1c2c(O)cc(O)cc2O[C@@H](c2ccc(O)cc2)[C@@H]1c1c(O)cc(O)c2c(=O)cc(-c3ccc(O)c(O)c3)oc12,Potency,[1],inactive
same,Potency,[2],inactive
same,Potency,[4],inactive
same,Potency,[7],inactive
CN1CCc2cc3c(c4c2[C@H]1[C@@H](O)c1ccccc1-4)OCO3,Potency,[9],44 µM (active)
same,Potency,[2],inactive
same,outcome,[3],inactive
same,Potency,[4],inactive
same,Potency,[7],inactive
same,Potency,[6],7.64 µM (active)
COc1ccc([C@@H]2c3cc(OC)c(OC)cc3C(=O)[C@H](C)C2C)cc1OC (some centres undefined),"activity change, negative = cytotoxicity",[1],3.43% [at 7.64 µM]
same,"activity change, negative = cytotoxicity",[2],-3.3% [at 7.64 µM]
same,activation,[5],-0.416% [at 9.19 µM]
same,activation (cytotoxicity),[7],-0.488% [at 9.19 µM]
same,activation (redox signal),[6],-5.6% [at 11.4 µM]
CO[C@@H]1[C@H](O)[C@@H](C)O[C@@H](OC[C@@H]2C(C)OC(=O)/C=C/[C@H](C)C(O[C@@H]3O[C@H](C)CC4(OC(=O)O[C@@H]4C)C3O)[C@@H](C)CC(C)C(=O)CC[C@H]3OC23)[C@@H]1OC (some centres undefined),Potency,[1],inactive
same,Potency,[2],inactive
same,outcome,[3],inactive
same,Potency,[4],inactive
same,Potency,[5],inactive
same,Potency,[8],inactive
same,Potency,[7],inactive
C[C@@H]1O[C@@H](Oc2c(-c3ccc(O)cc3)oc3cc(O)cc(O)c3c2=O)[C@H](O)[C@H](O)[C@H]1O,Potency,[9],44 µM (active)
same,Potency,[1],inactive
same,Potency,[5],inactive
same,Potency,[8],inactive
same,Potency,[7],inactive
same,Potency,[6],inactive

# Reference: PubChem BioAssay (NCATS)
